Data on 65 molecules can be found in PubChem BioAssay AID624483 (NMMLSC, 2012).

Structures are written as SMILES. In all, about 360,000 compounds went through this assay and about 11,000 (3.1%) were called active. About 2% were inconclusive and are not listed. Shown is part of a subset that was picked to be rich in actives. A number with no mark means an inactive call. Rule as the data show it: active = fluorescence intensity above about 16000; inconclusive = no clear call, values can overlap the other calls; inactive = below that.

The assay is described as follows: counter-screen for toxin protease inhibitors: compound fluorescence, primary screen, artefact control for toxin protease inhibitor project, biochemical, multiplex microsphere, HTS (AID 624483). The conditions noted are these: compound autofluorescence counterscreen, microsphere flow cytometry; hits give high values. A general note: A counterscreen serves to expose hits that act by an unwanted route or on another target.
Take `CCCc1cc(=O)oc2c(C)c(OCC(=O)Nc3ccccn3)ccc12`: the fluorescence intensity was 4420.

For `CCCCOCCCNC(=O)C[C@@H]1C[C@@]2(C(=O)OC)CCCCC=C2N(CCC2=CCCCC2)C1=O`, the fluorescence intensity was 6000.

For the molecule `N#C/C(=C/c1cccc([N+](=O)[O-])c1)c1nnc2n1CCCCC2`, the fluorescence intensity is 1990.

Take `O=C1OC(NC(=O)c2ccccc2)C(N2CCOCC2)=C1Cl` (stereo not given): the fluorescence intensity was 21900 (active).

Take `Cc1ccc(NC(=O)CSc2nc(CSc3ccc(C)cc3)cc(=O)[nH]2)cc1`: the fluorescence intensity was 4220.

Consider `COc1ccc(C(=O)NCc2ccccc2C)cc1S(=O)(=O)NC1CCCC1`, for which the fluorescence intensity is 3480.

`COC(=O)c1ccccc1NC(=O)C1CC(=O)N(c2ccc(OC)cc2)C1` (stereo not given): the fluorescence intensity was 3990.

As for `O=C1CCCC2=C1C(c1cccs1)CC(=O)N2c1ccc(F)cc1` (stereo not given), the fluorescence intensity was 3220.

On to `NC(=O)C1CCN(C(=O)COc2ccc3c4c(c(=O)oc3c2)CCC4)CC1`, for which the fluorescence intensity was 5000.

Consider `CCCCNC(=O)C[C@@H]1C[C@@]2(C(=O)OCC)CCC=C2N(Cc2ccco2)C1=O`, for which the fluorescence intensity was 6060.

Turning to `CCOC(=O)c1cccc(NC(=O)CCc2c(C)nc3ncnn3c2C)c1`, the fluorescence intensity was 17600 (active).

As for `CCCNC(=O)c1cc(C2CCCN(C(=O)c3ccc4c(c3)CCO4)C2)on1` (stereo not given), the fluorescence intensity was 3960.

On to `Cc1oc(-c2ccccc2Cl)[n+]([O-])c1C`, for which the fluorescence intensity was 25200 (active).

Consider `COCCCn1c(=O)/c(=C/c2ccccc2OC(C)C)s/c1=C(\C#N)C(=O)Nc1ccc(C(=O)O)cc1`, for which the fluorescence intensity was 4090.

Take `N=c1c2c3c(sc2ncn1CCCN1CCOCC1)CCCCC3`: the fluorescence intensity is 6250.

Turning to `NC(=O)CC(NC(=O)Cc1cccc2ccccc12)c1ccc(NCc2cc(F)ccc2F)c([N+](=O)[O-])c1` (stereo not given), the fluorescence intensity was 4100.

Turning to `CCOc1ccc(OCC)c(NC(=O)CCS(=O)(=O)c2ccc(C)cc2)c1`, the fluorescence intensity is 3840.

Regarding `COc1ccccc1OCC(=O)O/N=C(\N)c1ccccn1`, the fluorescence intensity was 6210.

As for `CC(=O)c1c(Nc2ccccc2)sc(C(=O)c2ccccc2)c1C`, the fluorescence intensity was 2060.

As for `COc1cccc(-c2cnc3c(NC(C)=O)cc(-c4cc(F)ccc4OC)cn23)c1`, the fluorescence intensity is 2980.

As for `Cc1ccccc1OCC(=O)NCC(=O)OCC(=O)c1ccc2ccccc2c1`, the fluorescence intensity was 10600.

On to `CCCNC(=O)c1cc(C2CCCCN2S(=O)(=O)c2cn(C)cn2)on1` (stereo not given), for which the fluorescence intensity is 3300.

In the case of `CCc1c(O)nc(SCC(=O)Nc2ccccc2)n(C(C)CC)c1=O` (stereo not given), the fluorescence intensity is 9640.

With `COC(=O)c1ccc2c(=O)n(CCN3CCOCC3)c(SCC(=O)Nc3cccc(OC)c3)nc2c1`, the fluorescence intensity was 5360.

Regarding `O=C(NC1CCCCCCC1)c1cccs1`, the fluorescence intensity is 3700.

`CCOC(=O)C(Sc1ncc(C#N)c(N)n1)C(C)C` (stereo not given): the fluorescence intensity is 2490.

For the molecule `O=c1c2ccccc2nc(-c2ccc(Cl)cc2Cl)n1-c1ccncc1`, the fluorescence intensity was 18700 (active).

In the case of `CC1Oc2ccccc2N(Cc2cccnc2)C1=O` (stereo not given), the fluorescence intensity is 22000 (active).

Turning to `CC(C)(C)C1C/C(=C/c2ccco2)C(=O)/C(=C/c2ccco2)C1` (stereo not given), the fluorescence intensity was 3920.

With `O=C(CCN1C(=O)c2ccccc2C1=O)C1=NN[C@@H]2C(=O)N(c3ccc(F)cc3)C(=O)[C@H]12`, the fluorescence intensity was 2580.

On to `CCOC(=O)C1(C(F)(F)F)N=C(N(C)C)OC(N(C)C)=N1`, for which the fluorescence intensity is 2190.

As for `COc1ccc(S(=O)(=O)N2CCCC(C(=O)Nc3ccc(NC(=O)c4ccccn4)cc3)C2)cc1` (stereo not given), the fluorescence intensity was 22100 (active).

Regarding `O=[N+]([O-])c1ccc(C2C3C(c4ccccc4)=NC4(CCCCC4)N32)cc1` (stereo not given), the fluorescence intensity was 7680.

Take `O=C(NCCCN1CCCCC1)C1CC(=O)N(CCc2ccccc2)C1` (stereo not given): the fluorescence intensity was 5320.

Consider `O=C(O)CCSc1nnc(-c2ccccc2)n1-c1ccccc1`, for which the fluorescence intensity was 22100 (active).

In the case of `CC1(C(=O)NS(=O)(=O)c2ccc(C#N)cc2)CCN1C(=O)c1ccc(C2CCCCC2)cc1` (stereo not given), the fluorescence intensity was 3450.

For `CCOC(=O)C1CCCN(C(=O)c2ccc(C)c(F)c2)CC1` (stereo not given), the fluorescence intensity is 3730.

As for `CC1(C(=O)NS(=O)(=O)c2cccc(F)c2)CCN1C(=O)Cc1ccc(Cl)cc1Cl` (stereo not given), the fluorescence intensity was 3750.

As for `CSc1ccc(CN2CCC2(C)C(=O)NCc2ccccc2Br)cc1` (stereo not given), the fluorescence intensity was 3880.

Turning to `COc1ccc(CN(C(=O)c2cccs2)c2nccs2)cc1OC`, the fluorescence intensity is 3950.

As to `Cc1cccc(N=C2NC(=O)CS2)c1C`, the fluorescence intensity is 7480.

With `COc1ccc(C2CC(c3cccc(OC)c3)=NN2c2ccc(S(N)(=O)=O)cc2)cc1` (stereo not given), the fluorescence intensity was 3270.

Regarding `CCOC(=O)C1=CC[C@@H](c2ccccc2)N(S(=O)(=O)c2ccc(C)cc2)[C@H]1c1ccc(CC)cc1`, the fluorescence intensity is 5350.

On to `CN(C)N1C(N)=C(C#N)C(c2ccc(Br)cc2)C2=C1CCCC2=O` (stereo not given), for which the fluorescence intensity is 4350.

For the molecule `CC(=O)Nc1cc(-c2ccccc2N(C)C)cn2c(-c3ccc(F)c(Cl)c3)cnc12`, the fluorescence intensity was 3420.

As to `COc1cccc(-c2cc(NC(C)=O)c3ncc(-c4cccc(C(C)=O)c4)n3c2)c1`, the fluorescence intensity is 3560.

In the case of `CCN(c1ccccc1)S(=O)(=O)c1ccc(N)cc1`, the fluorescence intensity was 5250.

For the molecule `Cc1ccc2[nH]c(=O)c(-c3nc4c(C)cccn4c3NCc3ccco3)cc2c1`, the fluorescence intensity was 2400.

With `CC(=O)c1ccc(N2CCN(S(=O)(=O)c3ccc4c(c3)CC(=O)N4C)CC2)cc1`, the fluorescence intensity was 4560.

With `Cc1occc1C(=O)Nc1nnc(C2CCCCC2)s1`, the fluorescence intensity is 22300 (active).

Take `Cn1c(=O)oc2cc(S(=O)(=O)NCCC(=O)NCc3ccccc3Cl)ccc21`: the fluorescence intensity was 4110.

As for `CCCCOC(=O)Nc1nnc(CC(=O)NCc2ccccc2)s1`, the fluorescence intensity is 3980.

Regarding `COc1ccccc1Oc1ccc(S(=O)(=O)Nc2cccnc2)cc1`, the fluorescence intensity is 21600 (active).

On to `C(=C\c1ccccc1)/CSc1nnc(-c2cccnc2)n1Cc1ccco1`, for which the fluorescence intensity is 23400 (active).

Turning to `Cc1ccc2nc(NCCCNC(=O)c3cnccn3)c(C#N)cc2c1`, the fluorescence intensity is 20100 (active).

Consider `CNC(=S)NNC(=O)c1sccc1OCc1ccccc1`, for which the fluorescence intensity is 22300 (active).

Regarding `CCN(CC(=O)Nc1ccc(OC)cc1)C(=O)c1ccc(Cl)c(S(=O)(=O)N2CCCC2)c1`, the fluorescence intensity is 3470.

`CC(C)CNS(=O)(=O)c1ccc(OCC(=O)Nc2ccc3c(c2)OCO3)c(Cl)c1`: the fluorescence intensity was 16300 (active).

As to `O=C(NCc1cccnc1)C12CC3CC(CC(C3)C1)C2`, the fluorescence intensity is 3100.

With `O=C(Cn1cc(/C=N/NC(=O)c2cccc(C(F)(F)F)c2)c2ccccc21)Nc1ccc(F)cc1`, the fluorescence intensity was 23300 (active).

`Cc1cc(-c2ccccc2)nc(N2CCC(C(=O)NC34CC5CC(CC(C5)C3)C4)CC2)n1`: the fluorescence intensity is 3890.

In the case of `O=C(c1cc(-c2ccc(Cl)cc2)on1)N1CCN(c2ccccc2)CC1`, the fluorescence intensity was 4120.

In the case of `O=C(OCCN1C(=O)c2ccccc2C1=O)Oc1ccccc1`, the fluorescence intensity is 4060.

In the case of `CCn1c(=O)cc(SCC(=O)NCCC2=CCCCC2)c2ccccc21`, the fluorescence intensity is 2540.

`O=[N+]([O-])c1ccccc1SNc1ccccn1`: the fluorescence intensity was 2510.
